Bioassay records as filed in PubChem BioAssay.
APEX1 inh: inhibitors of human APE1 endonuclease; Potency, µM (top dose mostly 65.8 µM), for the others: at the highest dose activity change, negative = inhibition, hits mostly inhibitors; recombinant APE1, TAMRA/BHQ-2 abasic DNA cleavage fluorescence; AID 2517; 0.35% of 350,000 active;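 also: plate controls were vehicle for no effect and reference inhibitor for full effect; nearly all actives have a fitted effect of over 55% in size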
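Measures dequenching upon AP-site incision of a 5'-TAMRA/3'-BHQ-2 THF-containing duplex, 50 nM; human APE1 0.75 nM after 15 min room-temperature exposure to compound; kinetic three-point read at one-minute spacing.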
TDP1 block: TDP1 (human) enzyme inhibition; recombinant TDP1, AlphaScreen DNA substrate cleavage; Potency, µM (series often up to 130 µM), for the others: at the top dose activity change, negative = inhibition, hits mostly inhibitors; 0.28% of 350,000 active; also: nearly all actives have a fitted effect of over 40% in size
Target sequence (Q9NUW8 whole entry, looked up): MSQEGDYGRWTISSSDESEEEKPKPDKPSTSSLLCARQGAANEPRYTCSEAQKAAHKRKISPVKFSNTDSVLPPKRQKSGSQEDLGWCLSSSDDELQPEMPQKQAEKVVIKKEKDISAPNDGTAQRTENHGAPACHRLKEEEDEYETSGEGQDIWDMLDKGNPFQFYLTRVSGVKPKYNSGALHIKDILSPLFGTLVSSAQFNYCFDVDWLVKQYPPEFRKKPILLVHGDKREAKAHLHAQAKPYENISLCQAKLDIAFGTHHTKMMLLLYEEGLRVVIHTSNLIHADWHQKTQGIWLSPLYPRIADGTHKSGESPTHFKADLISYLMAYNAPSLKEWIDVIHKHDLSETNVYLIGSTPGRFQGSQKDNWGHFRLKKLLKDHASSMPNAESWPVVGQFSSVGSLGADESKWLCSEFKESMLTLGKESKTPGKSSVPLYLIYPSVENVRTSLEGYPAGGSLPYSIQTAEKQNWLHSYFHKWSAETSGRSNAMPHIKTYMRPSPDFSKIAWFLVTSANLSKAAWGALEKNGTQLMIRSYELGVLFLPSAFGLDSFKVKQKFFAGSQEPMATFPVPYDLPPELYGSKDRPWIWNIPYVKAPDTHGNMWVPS
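E. coli-derived human Tdp1, 1 nM final. Cpd preinc 15 min RT; substrate 15 nM final, 5 min RT; AS bead mix 10 ug/ml final, 10 min RT. Signal loss = tyrosine-FITC cleavage. No-enzyme wells = max signal.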
BLM inh-1: inhibitors of human Bloom syndrome helicase BLM | P54132 | Potency, µM (doses to about 56.1 µM), for the others: at the top dose activity change, negative = inhibition, usual class: inhibitors | 0.2% of 350,000 active | recombinant BLM DNA unwinding, fluorescence dequenching;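 also: plate controls were vehicle for no effect and no enzyme for full effect; nearly all actives have a fitted effect of over 35% in size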
Lamin A splicing: LMNA splicing modulation; AID 1487; Potency, µM (series often up to 46.1 µM), for inactives: at the top dose ratio change, negative = inhibition, usual class: inhibitors; 0.01% of 200,000 active; HeLa LMNA splicing GFP/RFP minigene ratio, 48 h; active = well fitted inhibition curve with a large enough effect in the signal ratio, with a control signal flat, not every such curve was filed as active; inconclusive = small, poorly fitted or top-dose-only effect, or effect the other way, or a change in a side signal; the % refers to the signal ratio
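S3 HeLa cells stably expressing lamin A-EGFP splicing minigene plus DsRed2, 600 cells/well, 48 h compound exposure at 37C. Laser-scanning cytometry; analysed as GFP (500-530 nm)/RFP (575-640 nm) total intensity ratio; 0.5% DMSO vehicle.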
RECQ1 inh: inhibitors of human RECQ1 DNA helicase. 0.54% of 240,000 active. Potency, µM (doses to about 57.3 µM), inactives show at the top dose activity, negative = inhibition, usual class: inhibitors. P46063. RECQ1 DNA unwinding, red fluorescence kinetic read;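 also: plate controls were vehicle for no effect and no enzyme for full effect; nearly all actives have a fitted effect of over 30% in size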
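RECQ1T1 50 nM; forked duplex (20 bp + 30-nt ss tails) 200 nM, ATP 2 mM final; pH 8.0, 2 mM MgCl2, 2.5 ug/ml poly(dI-dC); 15 min compound preincubation; discontinuous kinetic read over 2 h at RT.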
KAT2A inh: GCN5L2 (KAT2A) acetyltransferase inhibition | 0.21% of 390,000 active | GCN5L2 HAT assay, ThioGlo1 CoA-SH fluorescence | Potency, µM (highest dose often 58.9 µM), inactives show top-dose activity change, negative = inhibition, most hits filed as inhibitors
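GCN5L2 (20 nM) in 50mM HEPES pH 7.5, 0.1mM EDTA, 0.01% Tween-20 preincubated 15 min with compounds at room temperature. Reaction started with H3(1-25) 75uM, acetyl-CoA 70uM, ThioGlo1 50uM; CoA-thiol fluorescence (Ex340/Em540) read at 0 and 20 min.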
BLM inh-2: BLM (human) helicase inhibition, confirmation. shares compounds with BLM inh-1. BLM DNA unwinding, fluorescence quenching, biochemical. Potency, µM, for the others: max response, negative = inhibition, usual class: inhibitors. 40% of 220 active. AID 2585;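 also: strand separation dequenches TAMRA so unwinding raises red fluorescence; series mostly up to about 69 µM; nearly all actives have a fitted effect of over 45% in size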
The depositor's hits bear a star; i = inactive; ? = inconclusive; . = no result shown; ! = not confirmed by another sample; [ ] = another dose, or the depositor's remark. Rows were chosen to be rich in hits. Some 0.9% of all compounds tested hit in one or more screens of this group. Unless noted, calls follow the shape of the dose curve; as a rule, active = well fitted curve in the direction sought with a large enough effect; inconclusive = small, poorly fitted or top-dose-only effect, or another doubt; inactive = no such curve, though single readings can be large; an effect the other way counts as inactive or inconclusive. Unless noted, % is scaled to controls: 0 for no effect and ±100 for the full control effect; potency is read from the fitted curve at half-maximal effect.

SMILES	APEX1 inh	TDP1 block	BLM inh-1	Lamin A splicing	RECQ1 inh	KAT2A inh	BLM inh-2
CC(C)CN(C(=O)COC(=O)c1cc2c(s1)CCC2)C1CCS(=O)(=O)C1 (configuration not stated)	13µM*	13µM*	25µM*	-2%	?	-6%	?
CC(C)(C)OC(=O)C[C@H]1C/C=C\C[C@@H](CC(=O)NCCO)C(=O)N2CCC[C@H]2COC1=O	4%	0%	.	.	.	2%	.
N#Cc1c(SCC(=O)Nc2nncs2)sc2c(O)cc(=O)[nH]c12	-92%	.	11µM*	.	.	?	?
Nc1c(C(=O)NC2CC2)sc2nc3c(c(-c4ccco4)c12)CC/C3=C/c1ccco1	3%	0%	5.6µM*	2%	-12%	?	?
COc1cccc(=O)c2c(C)n(CC(=O)c3ccccc3)c(C)c12	-3%	6%	25µM*	-3%[46 µM]	-18%	?	4%
Cc1cc(=O)[nH]c2c(N=Nc3ccc(O)cc3)c(N)nn12	?	9%	16µM*	.	i	-21%	?
COc1ccc2c(c1)Cc1sc(NC(=O)c3cccnc3)nc1-2	?	2%	18µM*	-16%[46 µM]	-2%	-1%	?
CN(C)[C@H]1C(=O)C(C(=O)NCN2CCCC2)=C(O)[C@]2(O)C(=O)C3=C(O)c4c(O)cccc4[C@](C)(O)[C@H]3C[C@H]12	.	0.2µM*	14µM*	?	.	1.8µM*	20µM*
O=C(CSc1ccccn1)Nc1ccc2c(c1)C(=O)c1ccccc1C2=O	?	22µM*	25µM*	-7%	-1%	?	?
CCOC(=O)Cc1ccc(-c2ccccc2)cc1	.	-2%	6%	?	.	-3%	.
O=C(CSc1n[nH]c(=O)[nH]c1=O)Nc1ccc2c(c1)C(=O)c1ccccc1C2=O	?	.	13µM*	.	i	?	16µM*
Cn1c(SCC(=O)c2cc(Cl)c(Cl)s2)nnc1-c1ccco1	2%	0%	13µM*	.	-6%	2%	?
O=C(O)c1ccccc1OS(=O)(=O)O	?	5%	4%	.	-1%	-11%	.
COc1ccc(OC)c(NC(=O)COC(=O)CCC2CCCC2)c1	-3%	-2%[56.1 µM]	.	.	.	-2%	.
COc1cc(NCCCC(C)N)c2ncccc2c1 (configuration not stated)	?	9%	35µM*!	3%	?	-1%	-12%
CC(=O)n1c(=O)c2ccccc2c(=O)n1-c1ccccc1	8%	.	-1%	.	.	16%	.
CC(=O)Nc1ccc(/C(C)=N/Nc2nc(Nc3ccccc3)nc(N3CCOCC3)n2)cc1	0%	-1%	-2%	.	-2%	-2%	.
Cc1ccc(-c2nc(NC(=O)CSc3cc(C)c4ccccc4n3)ns2)cc1	?	-1%	6.3µM*	-4%	18%	3%	18µM*
O=C(CCl)Nc1ccccc1Sc1ccc(Cl)cc1	9%	-6%	16µM*	?	i	-4%	11µM*
Cc1ccc(-c2nn3c(C)nnc3s2)cc1NC(=O)c1ccc(-c2ccc(Cl)cc2Cl)o1	-2%	.	11µM*	6%	i	-2%	7.3µM*
O=C(/C=C/c1ccccc1Cl)Nc1ccc2c(c1)C(=O)NC2=O	13µM*	-11%	32µM*	.	-23%	-29%	?
CCN(CCO)c1nc(SC)nc2c1sc1nc(-c3ccco3)c3c(c12)CCC3	?	4%	10µM*	?	-5%	?	?
CCCC[C@@H]1CCCO[C@@](C(=O)NCCOC)(C(F)(F)F)C1	-2%	6%	-10%	.	i	.	.
CCc1ccc(C(=O)c2cn(CC(=O)Nc3cccc(OC)c3)c3ccc(OC)cc3c2=O)cc1	28%	.	20µM*	.	.	-14%	20µM*
CCCCN1Cc2c(nc3cc(-c4ccco4)[nH]n3c2=O)C1=O	-8%	0%	18µM*	.	-8%	?	-6%
SMILES	APEX1 inh	TDP1 block	BLM inh-1	Lamin A splicing	RECQ1 inh	KAT2A inh	BLM inh-2
CC(=O)Nc1ccc(S(=O)(=O)N2CCCN(S(=O)(=O)c3ccc4c(c3)OCCO4)CC2)cc1	.	2%	.	.	.	.	.
Cc1cc(=O)oc2c3c(cc(OCC(=O)NCC(=O)N[C@H](C(=O)O)C(C)C)c12)OC(C)(C)CC3	45%	.	-3%	.	.	-18%	.
O=S(=O)(c1ccc2ccccc2c1)N1CCCCCC1	8%	3%	-5%	.	-2%	-14%	.
COc1cccc(C2/C(=C(\O)c3ccc4c(c3)OCCO4)C(=O)C(=O)N2CCN(C)C)c1 (configuration not stated)	?	0%	8.9µM*	2%	i	-6%	-7%
CCn1ncc(Br)c1C(=O)Nc1ccc(C(=O)OC(C)C)cc1	-3%	-4%	3.5µM*	-14%	-12%	-9%	?
NC(=O)[C@H]1CC2(CC(c3cccc(NC(=O)CC(c4ccccc4)c4ccccc4)c3)=NO2)CN1C(=O)CC(c1ccccc1)c1ccccc1 (some centres not stated)	-4%	-4%	-6%	.	-12%	-3%	.
CCCCc1nc2c(c3c1C[C@H](C)OC3)CN(C(=O)Cc1cccc(OC)c1)CC2	30%[12.4 µM]	5%[21 µM]	3%[12.4 µM]	-6%[9.22 µM]	7%[11.5 µM]	.	.
CC(=O)c1ccc(N/C=C\C(=O)c2ccc(C)cc2)cc1	2%	2%	0%	27%[46 µM]	i	-17%	.
NC(N)=NCC1COC2(CCCCC2)O1 (configuration not stated)	5%[21 µM]	.	.	.	.	.	.
N#Cc1sc2nc(-c3ccccc3)cc(-c3ccco3)c2c1N	?	-8%	4µM*	8%	?	-5%	4.1µM*
COC(=O)C1=C[C@@H](C(=O)OC)C2C3=C(C(=O)[C@@]2(C)NC(=O)c2ccccc2)[C@H](c2ccccc2)n2c(=O)n(-c4ccccc4)c(=O)n2[C@@H]3C1 (some centres not stated)	-7%	6%	-2%	.	i	.	.
Fc1cc(F)c2nc(Nc3nc4cc5c(cc4s3)OCO5)sc2c1	9%	?	10µM*	-5%	?	-2%	?
COc1cc(/C=C/C(=O)Nc2nnc(C(C)(C)C)s2)cc(OC)c1OC	24%	3%	-5%	-4%	-14%	-10%	.
N#Cc1nc(NCC2CC2)nc(Nc2ccccc2)n1	-2%	14%	-7%	.	-6%	.	.
Cc1ccc(NC(=O)CSc2nc(-c3ccc(C(C)(C)C)cc3)nc3cc(=O)[nH]n23)cc1C	.	3%	3%	.	.	-4%	.
Cc1cccc(Nc2nn3c(=O)c4cc5c(cc4nc3s2)OCO5)c1	.	.	11µM*	.	.	-17%	10µM*
CNc1ccncc1S(=O)(=O)NC	-2%	8%	1%	0%	-20%	2%	.
